Bioassay records from PubChem BioAssay.
VACV Venus inh: inhibitors of vaccinia virus (Venus reporter); Vaccinia virus Venus reporter expression, fluorescence; 330,000 compounds, 0.46% hits; Potency, µM (highest dose often 36.5 µM), for the others: at the highest dose activity change, negative = inhibition, actives largely listed as inhibitors; calls by dose curve; tested in A549 cells; also: potency is read from the fitted curve at half-maximal effect; nearly all actives have a fitted effect of over 30% in size
TbPYK inhibitor: inhibitors of Trypanosoma brucei pyruvate kinase; Q57TT1; 410,000 compounds, 0.12% hits; TbPYK enzyme, Kinase-Glo Plus ATP luminescence, 45 min; Potency, µM (top dose mostly 76.8 µM), inactives show at the highest dose activity, negative = inhibition, actives largely listed as inhibitors; also: potency is read from the fitted curve at half-maximal effect; nearly all actives have a fitted effect of over 50% in size
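Screened from lowest to highest concentration, compounds were pinned into TbPYK/substrate mixtures, and ADP (130 uM final) was added. Plates sat at room temperature for 45 min prior to Kinase-Glo Plus detection by luminescence.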
LmPK inh: LmPK (Leishmania mexicana) enzyme inhibition | Q27686 | purified LmPK, Kinase-Glo ATP luminescence, 1 h | Potency, µM (highest dose often 57.5 µM), inactives show top-dose activity change, negative = inhibition, most hits filed as inhibitors | 290,000 compounds, 0.37% hits; also: potency is read from the fitted curve at half-maximal effect
Target sequence (Q27686 whole entry, looked up): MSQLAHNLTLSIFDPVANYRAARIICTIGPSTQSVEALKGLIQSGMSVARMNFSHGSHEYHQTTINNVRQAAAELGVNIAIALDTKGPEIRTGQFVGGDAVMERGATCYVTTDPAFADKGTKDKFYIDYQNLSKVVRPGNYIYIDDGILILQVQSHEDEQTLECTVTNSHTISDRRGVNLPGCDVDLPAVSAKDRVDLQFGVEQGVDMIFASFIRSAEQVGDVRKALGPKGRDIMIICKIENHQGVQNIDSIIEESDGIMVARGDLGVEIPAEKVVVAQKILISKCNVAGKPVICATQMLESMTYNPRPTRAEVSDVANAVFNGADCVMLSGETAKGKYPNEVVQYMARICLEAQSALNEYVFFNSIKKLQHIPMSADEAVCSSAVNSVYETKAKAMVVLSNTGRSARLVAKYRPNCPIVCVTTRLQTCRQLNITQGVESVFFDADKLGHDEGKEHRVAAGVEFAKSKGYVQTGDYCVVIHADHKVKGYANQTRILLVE
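Pyruvate kinase activity monitored as ATP production (luciferase luminescence). Conditions: 0.1 nM enzyme, 0.5 mM PEP, 0.1 mM ADP, 1 h, RT; normalized against uninhibited and no-enzyme wells.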
Vaccinia mCherry: vaccinia inhibition (mCherry reporter) | Vaccinia virus mCherry reporter infection, fluorescence | Potency, µM (series often up to 36.5 µM), for inactives: at the highest dose activity change, negative = inhibition, hits mostly inhibitors | 310,000 compounds, 0.63% hits | AID 720579; calls by dose curve; tested in A549 cells; also: potency is read from the fitted curve at half-maximal effect; nearly all actives have a fitted effect of over 35% in size
HCMV inh: inhibitors of human cytomegalovirus; 410,000 compounds, 4.5% hits; HFF cells, HCMV-luciferase reporter, 72 h; hits give low values; activity change, negative = inhibition, % at 57.5 µM; in the data active = activity change below about -60%; inconclusive = no clear call, values can overlap the other calls; inactive = above about -39%
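Compounds were evaluated in HFFs infected with an HCMV luciferase reporter virus (MOI 1 PFU/cell). Luciferase in lysates collected 72 h post infection served as the replication measure.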
Active calls of the source: *; [ ] = dose if it differs, or a comment. The list is not random: actives were taken first. Their share in the collection is about 5%. Unless noted, calls follow the shape of the dose curve; as a rule, active = well fitted curve in the direction sought with a large enough effect; inconclusive = small, poorly fitted or top-dose-only effect, or another doubt; inactive = no such curve, though single readings can be large; an effect the other way counts as inactive or inconclusive. % is scaled to controls: 0 for no effect and ±100 for the full control effect.

Screening Cc1ccc2nc(-c3ccccc3O)c(Nc3ccccc3C)n2c1 returned VACV Venus inh inconclusive, TbPYK inhibitor 3.0%, Vaccinia mCherry inconclusive and HCMV inh 0.3.
COc1ccccc1C(=O)N/C(=C\c1cn(S(=O)(=O)N(C)C)c2ccccc12)C(=O)N1CCCC1 was read as TbPYK inhibitor -1.1%, LmPK inh -0.7% and HCMV inh inconclusive.
For CCCCCCCCCCCC(=O)NC(Cc1ccc(OC)c([N+](=O)[O-])c1)C(=O)O (stereo unspecified) the results were VACV Venus inh -14.0%, TbPYK inhibitor -2.7%, LmPK inh -1.5%, Vaccinia mCherry -14.3% and HCMV inh 27.4.
Cc1ccc(-c2cnc(C(O)c3cc(F)cc(Cl)c3)[nH]2)cc1 (stereo unspecified) was read as VACV Venus inh -3.6%, TbPYK inhibitor 3.4%, Vaccinia mCherry 13.3% and HCMV inh -2.0.
O=C(Nc1ccc(Cl)cn1)C1CCN(c2ncnc3c2nc2n3CCCCC2)CC1 was read as VACV Venus inh inconclusive, TbPYK inhibitor -7.3%, LmPK inh 4.2%, Vaccinia mCherry -16.6% and HCMV inh -86.3*.
Screening COc1ccc(NC(=O)C(=O)NCCCn2ccnc2)cc1 returned VACV Venus inh -5.9%, TbPYK inhibitor 3.9%, LmPK inh 1.0%, Vaccinia mCherry -13.2% and HCMV inh -60.5*.
Screening CC(=O)O[C@@H]1[C@@H](O)[C@@H](O)[C@H](Oc2c(-c3ccc(O)cc3)oc3c(CC=C(C)C)c(O)cc(O)c3c2=O)O[C@H]1C returned VACV Venus inh -3.9%, TbPYK inhibitor -0.7% and Vaccinia mCherry -3.4%.
Screening CCOc1ccc(Nc2nc3ccccc3n3nnnc23)cc1 returned VACV Venus inh -15.6%, TbPYK inhibitor -1.1%, LmPK inh 2.0%, Vaccinia mCherry inconclusive and HCMV inh -18.7.
Screening COc1ccc(C(=O)OCC(=O)N2CCN(C(=O)c3ccco3)CC2)c(OC)c1OC returned VACV Venus inh -11.7%, TbPYK inhibitor -1.4%, Vaccinia mCherry -20.8% and HCMV inh -102.3*.
Screening Cc1nnc(N2CCCC(C(=O)NCc3ccc(OC(C)C)cc3)C2)c2nn(-c3ccccc3)c(C)c12 (stereo unspecified) returned TbPYK inhibitor -2.9%, LmPK inh 4.4% and HCMV inh -66.4*.
`Cc1ccc(C(=O)CSc2nnc(CNc3ccc(C)cc3C)o2)cc1` gave VACV Venus inh -16.1%, TbPYK inhibitor -21.3%, LmPK inh 1.2%, Vaccinia mCherry -21.7% and HCMV inh 16.7.
COc1ccc(Cl)cc1C(=O)Nc1ccc2nc3n(c(=O)c2c1)CCCC3 was read as VACV Venus inh -18.2%, TbPYK inhibitor -2.2%, LmPK inh 3.4%, Vaccinia mCherry -21.7% and HCMV inh inconclusive.
For O=c1nc(N/N=C/c2ccccn2)cn[nH]1 the results were VACV Venus inh inconclusive, TbPYK inhibitor -12.8%, LmPK inh -16.0%, Vaccinia mCherry 3.98µM* and HCMV inh 80.4.
For CCOc1cc(C(=O)N/N=C/C(Br)=C/c2ccccc2)cc(OCC)c1OCC the results were VACV Venus inh inconclusive, TbPYK inhibitor 7.2%, LmPK inh 1.4%, Vaccinia mCherry inconclusive and HCMV inh -76.2*.
Screening O=C(Nc1cccc(Cl)c1)c1c(NC(=O)C(F)(F)F)sc2c1CCCC2 returned VACV Venus inh inconclusive, TbPYK inhibitor -3.0%, Vaccinia mCherry 12.6µM* and HCMV inh -105.5*.
For O=C(Nc1ccc(Cl)cc1)Nc1nnc(CSc2ccc(Cl)cc2)s1 the results were VACV Venus inh -9.5%, TbPYK inhibitor -4.9%, LmPK inh -2.2%, Vaccinia mCherry inactive and HCMV inh -85.5*.
For CCOC(=O)c1c(CC(C)C)csc1NC(=O)COC(=O)c1cc(OC)c(OC)cc1[N+](=O)[O-] the results were TbPYK inhibitor 1.9%, LmPK inh -1.0% and HCMV inh -71.5*.
For CN1CCC(NC(=O)C2(C)CCN2Cc2ccc3ccccc3c2)CC1 (stereo unspecified) the results were VACV Venus inh 6.7%, TbPYK inhibitor 0.4%, Vaccinia mCherry 14.5% and HCMV inh 7.1.
For Cc1[nH]n(-c2ccccc2)c(=S)c1C=Nc1ccc([N+](=O)[O-])cc1 the results were VACV Venus inh -6.5%, TbPYK inhibitor 2.82µM*, LmPK inh -25.7%, Vaccinia mCherry inactive and HCMV inh -7.4.
